Compound activity as filed in PubChem BioAssay.
SmPrx2 inh: blocks S. mansoni peroxiredoxin 2 enzymatic activity. S. mansoni Prx2 activity coupled to TGR/GSH (TGR is thioredoxin glutathione reductase), NADPH fluorescence loss, qHTS. Potency, µM. 65,000 compounds, 0.07% hits
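Purified S. mansoni TGR and Prx2 in pH 7.4 phosphate buffer with EDTA and Tween-20 were preincubated with compounds for 15 min. Further NADPH/GSH was added, then a 2.5 mM H2O2 aliquot initiated turnover, followed kinetically by NADPH fluorescence.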
AmpC nodet inh: inhibitors of E. coli AmpC beta-lactamase without detergent; P00811; AmpC nitrocefin hydrolysis, absorbance 480 nm, no detergent; Potency, µM (titrated, usually from 28.7 µM), for the others: at the highest dose activity change, negative = inhibition; 71,000 compounds, 1.8% hits; further: % of control where 0% means no effect
Target sequence (P00811 whole entry, looked up): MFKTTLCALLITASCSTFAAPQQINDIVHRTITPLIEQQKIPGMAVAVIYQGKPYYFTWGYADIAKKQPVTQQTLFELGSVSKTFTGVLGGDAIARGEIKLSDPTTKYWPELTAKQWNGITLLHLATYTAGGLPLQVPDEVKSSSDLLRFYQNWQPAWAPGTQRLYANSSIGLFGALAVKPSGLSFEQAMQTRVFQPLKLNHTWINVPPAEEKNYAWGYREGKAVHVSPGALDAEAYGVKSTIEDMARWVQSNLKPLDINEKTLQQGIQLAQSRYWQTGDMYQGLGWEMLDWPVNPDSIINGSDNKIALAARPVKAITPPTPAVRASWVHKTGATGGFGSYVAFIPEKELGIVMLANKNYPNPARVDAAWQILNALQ
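AmpC, 20 mM phosphate pH 7.0; 15 min cpd preinc, RT; start with nitrocefin (800 uM stock); A480 kinetic read, 20 s intervals, 4 min. No-enzyme wells = negative control.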
AmpC det inh: blocks E. coli AmpC beta-lactamase in presence of detergent; P00811; purified AmpC, nitrocefin hydrolysis with detergent; Potency, µM (doses to about 28.7 µM), inactives show at the highest dose activity change, negative = inhibition; 71,000 compounds, 0.09% hits; AID 584; active means well fitted curve in the direction sought with a large enough effect; inconclusive means small, poorly fitted or top-dose-only effect; further: on the % scale 0 is the no-effect control and ±100 the full control effect
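E. coli AmpC (5.3 nM) in 20 mM phosphate pH 7.0 with 0.01% Triton X-100, preincubated 15 min RT with compound; nitrocefin (2 uL of 800 uM stock) hydrolysis followed by 480 nm absorbance every 20 s over 4 min.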
Anthrax LT inh: anthrax lethal toxin internalization inhibition | Potency, µM (doses to about 40 µM), without a hit: at the highest dose activity change, negative = inhibition, actives largely listed as inhibitors | 70,000 compounds, 0.67% hits | AID 912 | Cells, anthrax lethal toxin internalization, FRET ratio (460/530); further: on the % scale 0 is the no-effect control and ±100 the full control effect; nearly all actives have a fitted effect of over 50% in size
* = called active by the depositor; ? = inconclusive; nt = no result given; ! = not confirmed by another sample; [ ] = another dose, or the depositor's remark. An excerpt weighted towards active compounds, which were near 2.4% of everything screened. Unless noted, the call rests on the fitted dose curve. Potency means the concentration at half of the fitted maximal effect.

SMILES	SmPrx2 inh	AmpC nodet inh	AmpC det inh	Anthrax LT inh
Cc1cc(C)n(-c2ccc(C(=O)OCC(=O)NCc3ccco3)cc2)n1	>57	32%	-1%	6%
CC(=O)OCC1OC(C#Cc2ccccc2)C=CC1OC(C)=O (stereo not given)	nt	nt	nt	10%[8 µM]
S=C(Nc1ccccc1)Nc1ccccc1C#Cc1ccccc1	>11	5µM*	0%	?
CCOC(=O)CSc1nn(C)c(=S)s1	>57	4µM*[single pt active]	13%	-11%
O=C(Cn1c(=O)oc2cc(S(=O)(=O)N3CCCCCC3)ccc21)NC1CCCCC1	>57	4µM*[single pt active]	11%	-16%
CCCCC(=O)N(C)C	nt	2%	14%	0%
COc1cc2c(O)c3c(c(-c4ccc5c(c4)OCO5)c2cc1OC)C(=O)OC3	>57	6%	4%	0.02µM*
O=C(c1cccs1)N1CCN(CCc2ccccc2)CC1	>57	10%	-3%	8%
O=C(O)[C@@H]1CCCN1Cc1ccc2c(c1)OCO2	>57	3%[5.75 µM]	-4%[5.75 µM]	-1%[8 µM]
C=CCN1C[C@@H](C)N([C@H](c2ccc(C(=O)N(CC)CC)cc2)c2cccc(OC)c2)C[C@H]1C	>57	22%	-1%	?
Cc1cc(N2CCOCC2)nc2ccc(NC(=O)C3CCC(C)CC3)cc12 (stereo not given)	>57	100%	-2%	-2%
O=C(O)CCSc1ncnc2nc[nH]c12	>57	2%[5.75 µM]	-4%[5.75 µM]	-8%[8 µM]
N#CC(C#N)=NNc1ccc2cn[nH]c2c1	nt	-1%[5.75 µM]	-4%[5.75 µM]	-11%[8 µM]
CC(C)CN1CC2(CCN(C(=O)c3csnn3)CC2)C1	>57	45%	-2%	-1%
COc1ccccc1-c1nnc2sc(COc3ccc(Cl)cc3Cl)nn12	>57	49%	-4%	10µM*
[C-]#[N+]/C(C#N)=C\c1cc(C(C)(C)C)c(O)c(C(C)(C)C)c1	nt	nt	nt	0.1µM*
N#Cc1nc(-c2cccc3ccccc23)oc1NCCN1CCOCC1	>57	143%	-3%	?
CC1CCCO1 (stereo not given)	nt	-9%	4%	?
Cc1ccccc1-c1noc(-c2ccc(O)cc2)n1	nt	-7%	-3%	10µM*
COc1cccc(OCc2nc3ccccc3[nH]2)c1	>57	4µM*[single pt active]	12%	-22%
O=C1OC(=O)c2c(Cl)c(Cl)c(Cl)c(Cl)c21	nt	-9%	8%	-2%
COc1cc2c(=O)n(-c3ccc(C)cc3)c(=O)n(CC(=O)c3ccc4c(c3)OCO4)c2cc1OC	>57	119%	-4%	5%
O=c1nc2s/c(=C\c3ccco3)c(=O)n2nc1Cc1ccc(F)cc1	>57	10µM*[single pt active]	-5%	-15%
O=C(Cc1ccc(Cl)c(Cl)c1)OCCN1CCCC1	>57	-2%	-1%	-3%
O=C(c1cc(C(F)(F)F)cc(C(F)(F)F)c1)N1CCC2(CCCN(c3ncccn3)C2)CC1	>57	118%	-3%	?
SMILES	SmPrx2 inh	AmpC nodet inh	AmpC det inh	Anthrax LT inh
CC(C)CN=C(N)N=C(N)N	>57	-11%[5.75 µM]	-5%[5.75 µM]	-9%[8 µM]
Clc1ccc(OCc2nn3c(C4CCCCC4)nnc3s2)c(Cl)c1	>57	35%	-1%	2%
CCOC(=O)C1[C@H]2C(=O)N(C(C)c3ccc(OC)cc3)C[C@]23C=C[C@H]1O3 (stereo not given in full)	>57	-11%	-2%	?
COC(=O)c1ccc2c(c1)NC(=O)C1CCCN21 (stereo not given)	>57	4µM*[single pt active]	27%	?
CCOC(=O)Cn1c(=O)oc2cc(S(=O)(=O)NCc3ccccn3)ccc21	>57	17%	12%	9%
COC(=O)N1CCN(C(=O)Cc2ccc(Cl)c(Cl)c2)[C@H](CN2CCCC2)C1	14*!	36%	1%	?
N#CC(C#N)=NNc1cccc(Cl)c1	nt	nt	nt	2.5µM*
COC(=O)c1sc2nc(-c3ccco3)ccc2c1N	>57	-10%	-4%	3%
CSCCC=O	nt	-11%	11%	1%
O=S(=O)(NCCO)c1cc[c]([Sb](=[O])([OH])[OH])cc1	>57	-11%[5.75 µM]	1%[5.75 µM]	-4%[8 µM]
COC(=O)c1ccccc1NC1c2ccccc2C(=O)N1c1cccnc1 (stereo not given)	>57	4µM*[single pt active]	8%	-9%
CCSc1ccc2c(c1)N(CCCN1CCN(C)CC1)c1ccccc1S2	>57	57%[12.8 µM]	-3%[12.8 µM]	15%[3.58 µM]
COc1ccc(OC)c(NC(=O)c2cc(-c3cc(Cl)ccc3O)n[nH]2)c1	>57	10µM*	-1%	nt
Cc1ccccc1N1C(=O)c2ccccc2C1Nc1cccnc1 (stereo not given)	>57	4µM*[single pt active]	13%	-3%
O=C(O)[C@@H](O)[C@@H](O)[C@@H]1[O][Sb][O][C@@H]1CO	0.86*	6%[5.75 µM]	-5%[5.75 µM]	-4%[8 µM]
CCc1cccc(NC2c3ccccc3C(=O)N2c2cccnc2)c1 (stereo not given)	>57	4µM*[single pt active]	9%	-3%
O=C(Nc1nc(-c2cc(Cl)sc2Cl)cs1)c1cccs1	>57	0.32µM*	9%	?
c1ccc([C@H](CCN2CCCC2)c2ccccn2)cc1	>57	-1%[5.75 µM]	-2%[5.75 µM]	10%[8 µM]
CC1=CC(=O)NP(=O)(Oc2ccc3ccccc3c2)N1 (stereo not given)	0.57*	-13%	5%	?
O=c1c2ccccc2sn1-c1ccc(S(=O)(=O)N2CCCC2)cc1	>57	-6%	-5%	0.13µM*
O=C(NC1CCCCC1)NC1CCN(S(=O)(=O)c2ccc3c(c2)OCCO3)CC1	>57	10µM*[single pt active]	13%	?
COc1ccc(C(=O)Oc2ccc3c(c2)OCO3)cc1OC	nt	33%	9%	7.9µM*
Cc1ccc2cc(C#N)c(SCC(=O)NCc3ccco3)nc2c1	>57	-24%	7%	-17%
COc1ccc(NC(=O)c2cc(-c3cc(C)ccc3O)n[nH]2)cc1Cl	>57	-12%	-3%	?
COC(=O)c1ccc(C(NC(=O)OCc2ccccc2)/C(I)=C/[C@@H](C)C(=O)Nc2ccccc2)cc1 (stereo not given in full)	nt	-7%	9%	-14%
SMILES	SmPrx2 inh	AmpC nodet inh	AmpC det inh	Anthrax LT inh
COc1cccc(Cn2c(=O)c(C)nc3cnc(OCc4ccccc4)nc32)c1	>57	91%	1%	-10%
Cc1ccc(S(=O)(=O)Nc2cccc(-c3cn4ccsc4n3)c2)cc1	>57	6.3µM*	-1%	?
CC(=O)CSCc1ccccn1	>57	-8%[5.75 µM]	-2%[5.75 µM]	-10%[8 µM]
O=C(O)c1cc[c]([Hg][S]c2ncnc3nc[nH]c23)cc1	0.86*	-2%[5.75 µM]	-7%[5.75 µM]	-5%[8 µM]
CC(C)(C)c1cc(/C=C(\C#N)C(N)=S)cc(C(C)(C)C)c1O	>57	-1%	-1%	7.9µM*
C/C=C/OC(=O)NC(c1ccccc1)[C@@]1(C(=O)OC)CCCC1=O (stereo not given in full)	nt	nt	nt	-5%[8 µM]
Cc1nc(NC2CCCCC2)c2nc(-c3ccccc3)n(CCCN3CCCCC3C)c2n1 (stereo not given)	nt	129%	16%	-26%
COc1cc(OC)c(C(=O)Oc2ccc3c(c2)OCO3)cc1OC	>57	47%	-2%	?
Cc1ccnc(N2C(=O)c3ccccc3C2Nc2cccc(C)c2C)c1 (stereo not given)	>57	13%	10%	-5%
